Data on five compounds can be found in PubChem BioAssay.

For this test, the target named is Fibroblast growth factor 2 (Homo sapiens) (UniProt P09038). Put plainly: basic fibroblast growth factor binding to printed compounds – biochemical, small-molecule microarray, 635/667 nm fluorescence, primary screen (AID 1133). The conditions noted are these: FGF2, fluorescence 635/667, higher = more signal.
Chain of Fibroblast growth factor 2 (Homo sapiens) (P09038 whole entry, looked up): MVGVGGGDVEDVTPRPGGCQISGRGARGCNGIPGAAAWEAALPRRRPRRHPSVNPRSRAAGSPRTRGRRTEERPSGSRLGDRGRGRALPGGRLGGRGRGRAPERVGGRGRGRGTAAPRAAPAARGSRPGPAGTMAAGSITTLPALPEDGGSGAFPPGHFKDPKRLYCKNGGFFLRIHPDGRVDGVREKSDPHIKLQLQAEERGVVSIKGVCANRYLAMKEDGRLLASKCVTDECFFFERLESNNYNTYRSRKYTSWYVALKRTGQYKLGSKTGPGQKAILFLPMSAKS
Turning to `C=CCNC(=O)[C@@H]1[C@H]2C(=O)O[C@H](c3ccccc3)[C@H](c3ccccc3)N2[C@H](c2ccc(O)cc2)[C@@]12C(=O)N(C(=O)OCCOC)c1ccc(C#CCCO)cc12`, the composite z-score was found to be 1.25.
As for `C=CCNC(=O)[C@@H]1[C@H]2C(=O)O[C@H](c3ccccc3)[C@H](c3ccccc3)N2[C@H](c2ccc(OCCO)cc2)[C@@]12C(=O)N(C(=O)OCCOC)c1ccc(C#CCCO)cc12`, the figure is 0.482; as for `C=CCOC(=O)[C@H]1[C@@H]2C(=O)O[C@@H](c3ccccc3)[C@@H](c3ccccc3)N2[C@@H](c2ccc(OCCOC(=O)[C@H]3C[C@H]4C(=O)N[C@@H](CCCCNC(C)=O)C(=O)N4[C@H]3c3cccc(OCCO)c3)cc2)[C@]12C(=O)Nc1ccc(I)cc12`, 1.68; as for `COCCOC(=O)N1C(=O)[C@@]2(c3cc(C#CC4=CCCCC4)ccc31)[C@H](c1ccc(O)cc1)N1[C@H](c3ccccc3)[C@H](c3ccccc3)OC(=O)[C@H]1[C@@H]2C(=O)NC[C@H](O)c1ccccc1`, 0.685.
As for `CN1C(=O)C2C=CC(C(O)c3ccc(I)cc3)N(Nc3ccccc3)C2C1=O` (stereo not given), the figure is 0.979.
